Results taken from PubChem BioAssay AID1159580 (chemical genetic matrix, 2015).
Several values for one entry are separate records, joined by “and”; a condition that tells them apart may be missing. Equal values may be shown once. About 2,000 (36%) of roughly 5,500 compounds were called active. Not shown: some 18% with an inconclusive outcome. No stated cut-off is given here; in the data, active means normalized growth mostly below about 0.91 (no sharp cut-off); inconclusive means no clear call, values can overlap the other calls; inactive means mostly above about 0.92. This is one part of the list.

Experiment: chemical genetic growth profiling, strain panel (AID 1159580);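 further: tested at 20 µM; growth read once vehicle control cultures reached saturation at 30 °C; 1 = growth at the plate median or of vehicle wells; lower values mean less growth of the strain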
Settings: S. cerevisiae deletion strains, growth OD

Measured: normalized growth

CO/N=C(\C(=O)N[C@@H]1C(=O)N2C(C(=O)O)=C(COC(C)=O)CS[C@H]12)c1csc(N)n1
inactive: locus YAL021C, strain ccr4, active compounds read low 0.961 | locus YAL026C, strain drs2, active compounds read low 0.983 | locus YAL030W, strain snc1, active compounds read low 0.983 | locus YBL061C, strain skt5, active compounds read low 0.993 | locus YBR009C, strain hhf1, active compounds read low 0.973 | locus YBR021W, strain FUR4, active compounds read low 1 | locus YBR023C, strain chs3, active compounds read low 1.02 | locus YBR171W, strain sec66, active compounds read low 0.993 | locus YBR229C, strain ROT2, active compounds read low 0.954 | locus YBR231C, strain swc5, active compounds read low 0.975 | locus YBR279W, strain paf1, active compounds read low 1 | locus YCL011C, strain gbp2, active compounds read low 0.954 | locus YCL016C, strain dcc1, active compounds read low 0.961 | locus YCL029C, strain bik1, active compounds read low 0.998 | locus YCL061C, strain MRC1, active compounds read low 0.964 | locus YCL069W, strain vba3, active compounds read low 0.995 | locus YCR088W, strain abp1, active compounds read low 0.985 | locus YDL005C, strain med2, active compounds read low 0.992 | locus YDL035C, strain GPR1, active compounds read low 0.959 | locus YDL040C, strain nat1, active compounds read low 0.989 | locus YDL074C, strain BRE1, active compounds read low 1.02 | locus YDL101C, strain DUN1, active compounds read low 0.99 | locus YDL185W, strain tfp1, active compounds read low 0.965 | locus YDL192W, strain arf1, active compounds read low 0.982 | locus YDR001C, strain nth1, active compounds read low 0.976 | locus YDR069C, strain doa4, active compounds read low 0.996 | locus YDR101C, strain arx1, active compounds read low 0.975 | locus YDR137W, strain rgp1, active compounds read low 0.938 | locus YDR159W, strain sac3, active compounds read low 0.985 | locus YDR162C, strain NBP2, active compounds read low 0.954 | locus YDR195W, strain ref2 0.989 | locus YDR297W, strain sur2, active compounds read low 0.986 | locus YDR318W, strain mcm21, active compounds read low 0.996 | locus YDR334W, strain swr1, active compounds read low 0.976 | locus YDR335W, strain msn5, active compounds read low 0.992 | locus YDR388W, active compounds read low 0.992 | locus YDR392W, strain spt3, active compounds read low 0.896 | locus YDR502C, strain sam2, active compounds read low 1 | locus YEL003W, strain gim4, active compounds read low 1.02 | locus YEL037C, strain rad23, active compounds read low 0.991 | locus YEL061C, strain CIN8 (second series), active compounds read low 0.989 | locus YEL061C, strain CIN8, active compounds read low 0.995 | locus YER015W, strain faa2, active compounds read low 0.979 | locus YER016W, strain bim1, active compounds read low 0.99 | locus YER110C, active compounds read low 0.992 | locus YER111C, strain swi4, active compounds read low 1 | locus YER155C, strain BEM2 (second series), active compounds read low 0.965 | locus YER155C, strain BEM2, active compounds read low 1 | locus YER167W, strain BCK2, active compounds read low 1.02 | locus YFR010W, strain ubp6, active compounds read low 0.97 | locus YGL078C, strain dbp3, active compounds read low 0.998 | locus YGL086W, strain mad1, active compounds read low 0.984 | locus YGL167C, strain pmr1, active compounds read low 1.01 | locus YGL173C, strain kem1, active compounds read low 1.01 | locus YGL227W, strain vid30, active compounds read low 0.993 | locus YGL240W, strain doc1, active compounds read low 0.996 | locus YGL248W, strain PDE1, active compounds read low 1.02 | locus YGL253W, strain hxk2, active compounds read low 1 | locus YGR135W, strain pre9, active compounds read low 1.05 | locus YGR229C, strain SMI1, active compounds read low 0.979 | locus YGR252W, strain gcn5, active compounds read low 1.05 | locus YHR013C, strain ard1, active compounds read low 0.94 | locus YHR027C, strain rpn1, active compounds read low 0.987 | locus YHR030C, strain SLT2, active compounds read low 0.988 and 1.01 | locus YHR079C, strain IRE1 (second series), active compounds read low 0.998 | locus YHR079C, strain IRE1, active compounds read low 0.992 | locus YHR094C, strain hxt1, active compounds read low 0.994 | locus YHR129C, strain ARP1, active compounds read low 0.99 | locus YHR142W, strain chs7, active compounds read low 0.993 | locus YHR200W, strain rpn10, active compounds read low 0.981 | locus YIL066C, strain RNR3, active compounds read low 0.976 | locus YIL073C, strain SPO22, active compounds read low 1.06 | locus YIL125W, strain kgd1, active compounds read low 0.986 | locus YIR030C, strain dcg1, active compounds read low 0.996 | locus YJL092W, strain hpr5, active compounds read low 0.974 | locus YJL095W, strain BCK1 (second series), active compounds read low 0.97 | locus YJL095W, strain BCK1, active compounds read low 1.06 and 0.972 | locus YJL115W, strain asf1, active compounds read low 0.968 | locus YJL129C, strain trk1, active compounds read low 0.989 | locus YJL134W, strain LCB3, active compounds read low 0.989 | locus YJL154C, strain vps35, active compounds read low 0.968 | locus YJL164C, strain tpk1, active compounds read low 0.975 | locus YJL166W, strain qcr8, active compounds read low 1.01 | locus YJL168C, strain set2, active compounds read low 0.991 | locus YJL187C, strain SWE1 (second series), active compounds read low 1.01 | locus YJL187C, strain SWE1, active compounds read low 0.984 | locus YJR043C, strain POL32, active compounds read low 0.958 | locus YJR066W, strain TOR1, active compounds read low 0.983 | locus YKL009W, strain mrt4, active compounds read low 1.03 | locus YKL068W, active compounds read low 0.986 | locus YKL085W, strain MDH1 (second series), active compounds read low 0.994 | locus YKL085W, strain MDH1, active compounds read low 0.994 | locus YKL160W, strain elf1, active compounds read low 1.02 | locus YKL190W, strain CNB1, active compounds read low 1 | locus YKR001C, strain vps1, active compounds read low 0.992 | locus YKR026C, strain gcn3, active compounds read low 0.964 | locus YKR091W, strain srl3, active compounds read low 0.962 | locus YLL001W, strain dnm1, active compounds read low 1.01 | locus YLL026W, active compounds read low 0.996 | locus YLL041C, strain sdh2, active compounds read low 1 | locus YLR027C, strain aat2, active compounds read low 0.977 | locus YLR039C, strain RIC1, active compounds read low 0.993 | locus YLR058C, strain SHM2, active compounds read low 0.986 | locus YLR102C, strain apc9, active compounds read low 0.997 | locus YLR113W, strain HOG1, active compounds read low 0.99 | locus YLR221C, strain rsa3, active compounds read low 1 | locus YLR258W, strain gsy2, active compounds read low 0.974 | locus YLR262C, strain YPT6 (second series), active compounds read low 1 | locus YLR262C, strain YPT6, active compounds read low 0.954 | locus YLR268W, strain sec22, active compounds read low 0.973 | locus YLR320W, strain mms22, active compounds read low 0.96 | locus YLR330W, strain CHS5, active compounds read low 0.988 | locus YLR342W, strain FKS1 (second series), active compounds read low 0.995 | locus YLR342W, strain FKS1, active compounds read low 0.994 | locus YLR357W, strain rsc2, active compounds read low 1.03 | locus YLR370C, strain arc18, active compounds read low 0.994 | locus YLR371W, strain rom2, active compounds read low 0.994 | locus YLR384C, strain iki3, active compounds read low 0.983 | locus YLR418C, strain cdc73, active compounds read low 1.01 | locus YML016C, strain PPZ1, active compounds read low 0.993 | locus YML032C, strain rad52, active compounds read low 0.993 | locus YML120C, strain ndi1, active compounds read low 0.989 | locus YML124C, strain tub3, active compounds read low 0.993 | locus YMR058W, strain fet3, active compounds read low 0.99 | locus YMR078C, strain ctf18, active compounds read low 0.98 | locus YMR125W, strain sto1, active compounds read low 1.02 | locus YMR129W, active compounds read low 0.968 | locus YMR205C, strain PFK2, active compounds read low 1 | locus YMR223W, strain ubp8, active compounds read low 1.03 | locus YMR231W, strain pep5, active compounds read low 0.999 | locus YMR307W, strain GAS1, active compounds read low 1 | locus YNL067W, strain RPL9B, active compounds read low 1.01 | locus YNL071W, strain lat1, active compounds read low 0.989 | locus YNL128W, strain TEP1, active compounds read low 0.996 | locus YNL183C, strain NPR1, active compounds read low 0.91 | locus YNL209W, strain ssb2, active compounds read low 0.99 | locus YNL233W, strain BNI4, active compounds read low 1.03 | locus YNL248C, strain rpa49, active compounds read low 0.977 | locus YNL250W, strain rad50, active compounds read low 1.01 | locus YNL271C, strain bni1, active compounds read low 1.01 | locus YNL298W, strain CLA4, active compounds read low 0.989 | locus YNL307C, strain MCK1, active compounds read low 0.994 | locus YNL322C, strain KRE1 (second series), active compounds read low 0.971 | locus YNL322C, strain KRE1, active compounds read low 1 | locus YNR049C, strain mso1, active compounds read low 0.981 | locus YNR052C, strain pop2, active compounds read low 0.992 | locus YOL006C, strain TOP1, active compounds read low 1.15 | locus YOL012C, strain htz1 0.969 | locus YOL147C, strain pex11, active compounds read low 1 | locus YOR001W, strain rrp6, active compounds read low 1.01 | locus YOR061W, strain CKA2, active compounds read low 0.976 | locus YOR069W, strain VPS5, active compounds read low 0.988 | locus YOR070C, strain gyp1, active compounds read low 0.995 | locus YOR080W, strain dia2, active compounds read low 0.992 | locus YOR083W, strain WHI5, active compounds read low 1.02 | locus YOR106W, strain vam3, active compounds read low 0.997 | locus YOR136W, strain idh2, active compounds read low 0.984 | locus YOR144C, strain elg1, active compounds read low 0.99 | locus YOR184W, strain ser1, active compounds read low 0.986 | locus YOR231W, strain MKK1, active compounds read low 0.971 | locus YOR265W, strain rbl2, active compounds read low 0.99 | locus YOR270C, strain vph1, active compounds read low 1.05 | locus YOR290C, strain snf2, active compounds read low 0.946 | locus YOR316C, strain cot1, active compounds read low 0.984 | locus YPL051W, strain arl3, active compounds read low 1.01 | locus YPL055C, strain LGE1, active compounds read low 1.01 | locus YPL078C, strain atp4, active compounds read low 0.968 | locus YPL106C, strain sse1, active compounds read low 0.963 | locus YPL240C, strain hsp82, active compounds read low 1.01 | locus YPL256C, strain CLN2, active compounds read low 1 | locus YPR119W, strain clb2, active compounds read low 0.991 | locus YPR141C, strain kar3, active compounds read low 0.992 | locus YPR163C, strain tif3, active compounds read low 0.988 | locus YPR167C, strain met16, active compounds read low 0.998 | strain wtn01, active compounds read low 0.999
